In PubChem BioAssay (NCATS):
Inconclusive results are not listed. Active and inactive are the calls of the source. Calls come from the whole dose curve; as a rule, active = well fitted cell-killing curve with a large enough effect; inconclusive = small, poorly fitted or top-dose-only effect, or effect the other way; inactive = no such curve, though single readings can be large or run the other way.

Columns and labels:
[1] = Quantitative High-Throughput drug screen in 47 multiple myeloma cell lines against the NCATS MIPE library collection: FR4_PLB cell viability assay (AID 1918924; note: nearly all actives have a fitted effect of over 35% in size)
Method in brief: (§1)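 qHTS of the MIPE 4.0 collection: 500 myeloma cells/well, 48 h drug exposure at 37C in 5% CO2, then CellTiter-Glo for 5 min at room temperature before luminescence reading.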

[2] = Quantitative High-Throughput drug screen in 47 multiple myeloma cell lines against the NCATS MIPE library collection: EJM_DSMZ cell viability assay (AID 1918926; note: nearly all actives have a fitted effect of over 30% in size)
Method in brief: (§2)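 We plated 500 myeloma cells per well, pinned in MIPE 4.0 compounds, and incubated for 48 hours at 37C. ATP was then quantified with CellTiter-Glo, with DMSO and media-only wells defining 100% and 0%.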

[3] = Quantitative High-Throughput drug screen in 47 multiple myeloma cell lines against the NCATS MIPE library collection: AMO1_DSMZ cell viability assay (AID 1918927; note: nearly all actives have a fitted effect of over 30% in size)
Method in brief: as §2

[4] = Quantitative High-Throughput drug screen in 47 multiple myeloma cell lines against the NCATS MIPE library collection: ARP1_JJKsccF8 cell viability assay (AID 1918928; note: nearly all actives have a fitted effect of over 40% in size)
Method in brief: (§3)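 Viability screen: myeloma cells (500/well) incubated 48 h at 37 °C, humidified 5% CO2, with pinned library compounds; CellTiter-Glo added, luminescence read; DMSO wells set 100%, medium-only wells 0%.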

[5] = Quantitative High-Throughput drug screen in 47 multiple myeloma cell lines against the NCATS MIPE library collection: ARD_JJKsccE7 cell viability assay (AID 1918929)
Method in brief: as §2

[6] = Quantitative High-Throughput drug screen in 47 multiple myeloma cell lines against the NCATS MIPE library collection: Karpas620_DSMZ cell viability assay (AID 1918959); note: nearly all actives have a fitted effect of over 30% in size
Method in brief: as §1

[7] = Quantitative High-Throughput drug screen in 47 multiple myeloma cell lines against the NCATS MIPE library collection: KMM1_JCRB cell viability assay (AID 1918960); note: nearly all actives have a fitted effect of over 30% in size
Method in brief: as §3

[8] = Quantitative High-Throughput drug screen in 47 multiple myeloma cell lines against the NCATS MIPE library collection: Karpas417_ECACC cell viability assay (AID 1918961); settings: Karpas417 myeloma viability, CellTiter-Glo ATP luminescence, 48 h; viability (% of DMSO): at 45.8 µM (top of the series)
Method in brief: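 Luminescent ATP measurement with CellTiter-Glo gives viability, scaled between DMSO-only wells (100%) and media-only wells (0%). Cells, 500 per well, faced library compounds for 48 hours at 37C.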

Measured: Potency
Potency is the fitted concentration of half-maximal effect.

O=C(O)CCCCCC(=O)NN=C1CCCC1
not listed: [8]
inactive: all other assays above

O=C(NNC(=O)c1ccc(CNS(=O)(=O)c2ccc(F)c(Cl)c2)cc1)c1ccccc1
not listed: [8]
inactive: all other assays above

N#CNC(=NCCCCCCOc1ccc(Cl)cc1)Nc1ccncc1
active: [1] 20900 nM | [2] 16600 nM | [3] 18.7 nM | [4] 6.6 nM | [5] 46.9 nM | [6] 1.9 nM | [7] 5.9 nM

c1ccc(CNc2nc(NCc3ccccc3)c3ccccc3n2)cc1
active: [1] 23500 nM | [2] 18700 nM | [3] 8330 nM | [5] 18700 nM | [6] 5260 nM | [7] 4690 nM

O=c1c(O)c(-c2ccc(O)c(O)c2)oc2cc(O)ccc12
active: [1] 20900 nM | [2] 20900 nM | [3] 10500 nM | [4] 20900 nM | [7] 5900 nM

CC(=O)[C@]1(O)Cc2c(O)c3c(c(O)c2[C@@H](O[C@H]2C[C@H](N)[C@@H](O)[C@H](C)O2)C1)C(=O)c1ccccc1C3=O
active: [1] 469 nM | [2] 118 nM | [3] 833 nM | [4] 264 nM | [5] 3320 nM | [6] 2090 nM | [7] 2350 nM

COC(=O)[C@H](CCCN=C(N)N)NS(=O)(=O)c1ccc(C)cc1
not listed: [8]
inactive: all other assays above

CC(=O)N[C@@H]1[C@H](O[C@@H]2c3ccc(c(Cl)c3)Oc3cc4cc(c3O[C@H]3O[C@H](CO)[C@@H](O)[C@H](O)[C@H]3NC(=O)CCCCCCCC(C)C)Oc3ccc(cc3Cl)C[C@H]3NC(=O)[C@H](N)c5ccc(O)c(c5)Oc5cc(O)cc(c5)[C@H](NC3=O)C(=O)N[C@H]4C(=O)N[C@H]3C(=O)N[C@@H]2C(=O)N[C@@H](C(=O)O)c2cc(O)cc(O[C@H]4O[C@H](CO)[C@@H](O)[C@H](O)[C@H]4O)c2-c2cc3ccc2O)O[C@H](CO)[C@@H](O)[C@@H]1O
not listed: [8]
inactive: all other assays above

CN[C@H](CC(C)C)C(=O)N[C@H]1C(=O)N[C@@H](CC(N)=O)C(=O)N[C@@H]2C(=O)N[C@H]3C(=O)N[C@H](C(=O)N[C@H](C(=O)O)c4cc(O)cc(O)c4-c4cc3ccc4O)[C@H](O)c3ccc(c(Cl)c3)Oc3cc2cc(c3O[C@@H]2O[C@H](CO)[C@@H](O)[C@H](O)[C@@H]2O[C@H]2C[C@](C)(N)[C@H](O)[C@H](C)O2)Oc2ccc(cc2Cl)[C@H]1O
active: [5] 2.3 nM
not listed: [8]
inactive: all other assays above

COC(=O)[C@@H]1CC2=CC(=O)CC[C@]2(C)[C@@]23O[C@@H]2C[C@@]2(C)[C@H](CC[C@@]24CCC(=O)O4)[C@@H]13
not listed: [4] | [8]
inactive: all other assays above

NC(=O)c1ncn([C@@H]2O[C@H](CO)[C@@H](O)[C@@H]2O)c1N
inactive: all assays above

COc1cc(O)c2c(c1)C1OC1C[C@H](O)[C@H](O)C(=O)C=CC[C@H](C)OC2=O (stereo partly specified)
active: [1] 3320 nM | [2] 7430 nM | [3] 2960 nM | [4] 4690 nM | [5] 5900 nM | [6] 2640 nM | [7] 4180 nM | [8] 469 nM

C=CC(=O)N1CCc2ccc(-n3c(=O)ccc4cnc5ccc(-c6cnn(C)c6)cc5c43)cc21
active: [1] 1660 nM | [2] 3720 nM | [3] 2960 nM | [4] 1050 nM | [5] 833 nM | [6] 3720 nM | [7] 833 nM

COC1=C(OC)C(=O)C(CC=C(C)CCC=C(C)CCC=C(C)CCC=C(C)CCC=C(C)CCC=C(C)CCC=C(C)CCC=C(C)CCC=C(C)CCC=C(C)C)=C(C)C1=O
inactive: all assays above

C[C@H](NC(=O)[C@@H](O)c1cc(F)cc(F)c1)C(=O)N[C@@H]1C(=O)N(C)c2ccccc2-c2ccccc21
not listed: [7] | [8]
inactive: all other assays above

O=C(C=Cc1ccc(CN(CCO)CCc2c[nH]c3ccccc23)cc1)NO
active: [1] 74.3 nM | [2] 235 nM | [3] 93.5 nM | [4] 83.3 nM | [5] 93.5 nM | [6] 148 nM | [7] 105 nM

C[C@H]1O[C@H](O[C@H]2[C@H](O)[C@@H](O)[C@@H](O[C@H]3[C@H](O)[C@@H](O)C(O)O[C@H]3CO)O[C@H]2CO)[C@H](O)[C@@H](O)[C@H]1N[C@H]1C=C(CO)[C@@H](O)[C@H](O)[C@@H]1O (stereo partly specified)
inactive: [1] | [2] | [4]

CN[C@@H]1C[C@H]2O[C@@](C)([C@H]1OC)n1c3ccccc3c3c4c(c5c6ccccc6n2c5c31)C(=O)N[C@H]4O
active: [1] 2090 nM | [2] 526 nM | [3] 332 nM | [4] 833 nM | [5] 148 nM | [6] 590 nM

C[C@](Cc1c[nH]c2ccccc12)(NC(=O)OC1C2CC3CC(C2)CC1C3)C(=O)NC[C@H](NC(=O)CCC(=O)O)c1ccccc1 (stereo partly specified)
inactive: [1] | [2] | [4]

CC[C@H]1OC(=O)[C@H](C)[C@@H](O[C@H]2C[C@@](C)(OC)[C@@H](O)[C@H](C)O2)[C@H](C)[C@@H](O[C@@H]2O[C@@H](C)C[C@H](N(C)C)[C@@H]2O)[C@](C)(O)C[C@@H](C)C(=O)[C@H](C)[C@@H](O)[C@]1(C)O
not listed: [8]
inactive: all other assays above

Cn1cc(C[C@@H](N)C(=O)O)c2ccccc21
inactive: [1] | [2] | [3] | [4] | [6]

Cc1ccc(O)c(C(CCN(C(C)C)C(C)C)c2ccccc2)c1 (stereo unspecified)
active: [2] 1.7 nM
not listed: [8]
inactive: all other assays above

CC1(C)O[C@@H]2C[C@H]3[C@@H]4CCC5=CC(=O)C=C[C@]5(C)[C@@H]4[C@@H](O)C[C@]3(C)[C@]2(C(=O)CO)O1
inactive: [1] | [2]
active: [4] 37.2 nM

C[C@H](CCC(=O)O)[C@H]1CCC2C3C[C@H](O)[C@@H]4C[C@H](O)CC[C@]4(C)C3CC[C@@]21C (stereo partly specified)
not listed: [5] | [8]
inactive: all other assays above

Cc1cc(Nc2ncc3c(n2)N(C)C(=O)N(c2cc(NC(=O)c4cccc(C(F)(F)F)c4)ccc2C)C3)n(C)n1
active: [1] 418 nM | [2] 662 nM | [3] 833 nM | [4] 743 nM | [5] 935 nM | [6] 1480 nM | [7] 1180 nM

CN1[C@H]2CC(OC(=O)[C@@H](CO)c3ccccc3)C[C@H]1[C@H]1O[C@H]12 (stereo partly specified)
not listed: [8]
inactive: all other assays above

O=C(NCc1ccccc1)[C@H](Cc1ccccc1)NC(=O)[C@@H]1O[C@@H]1C(=O)NCCc1ccc(O)cc1
inactive: [1]
active: [2] 83.3 nM | [3] 20900 nM | [6] 26400 nM

Cc1onc(-c2ccccc2)c1C(=O)N[C@@H]1C(=O)N2[C@@H](C(=O)O)C(C)(C)S[C@@H]12
not listed: [4] | [8]
inactive: all other assays above

C[C@@]12C[C@@]3(O)O[C@@H](O1)[C@]1(COC(=O)c4ccccc4)[C@@H]3C[C@@]12O[C@@H]1O[C@H](CO)[C@@H](O)[C@H](O)[C@@H]1O
not listed: [4] | [8]
inactive: all other assays above

CON=C(C(=O)N[C@@H]1C(=O)N2C(C(=O)O)=C(Cn3ccc(=N)n3CCO)CS[C@H]12)c1csc(N)n1
not listed: [4] | [8]
inactive: all other assays above

Cc1ccc([N+](=O)[O-])cc1S(=O)(=O)N(C)N=Cc1cnc2ccc(Br)cn12
active: [1] 16.6 nM | [2] 23.5 nM | [3] 14.8 nM | [4] 26.4 nM | [6] 26.4 nM | [7] 11.8 nM

CON=C(C(=O)N[C@@H]1C(=O)N2C(C(=O)O)=C(CSC(=O)c3ccco3)CS[C@H]12)c1csc(N)n1
inactive: [1] | [2] | [3] | [6] | [7]

COc1ccnc2[nH]cc(C(=O)C(=O)N3CCN(C(=O)c4ccccc4)C[C@@H]3C)c12
active: [4] 16600 nM
not listed: [5] | [8]
inactive: all other assays above

CO[C@@H]1[C@@H](O)[C@H](O)[C@@H](n2c3c(Cl)cccc3c3c4c(c5c6cccc(Cl)c6[nH]c5c32)C(=O)NC4=O)O[C@@H]1CO
active: [1] 3320 nM | [2] 2640 nM | [3] 166 nM | [5] 5260 nM | [6] 1480 nM | [7] 264 nM | [8] 1320 nM

Nc1nc(N)c2nc(-c3cccc(O)c3)c(-c3cccc(O)c3)nc2n1
active: [1] 10500 nM | [2] 18700 nM | [3] 7430 nM | [4] 20900 nM | [5] 8330 nM | [6] 11800 nM | [7] 3720 nM | [8] 1320 nM

OC[C@@H](O)[C@@H](O)[C@H](O)[C@@H](O)CO
active: [3] 5900 nM
not listed: [5] | [8]
inactive: all other assays above

C[C@@H]1C(=O)O[C@H]2CC34[C@H]5C[C@@H](C(C)(C)C)C36[C@H](OC(=O)[C@@H]6O)O[C@@]4(C(=O)O5)[C@]21O (stereo partly specified)
not listed: [8]
inactive: all other assays above
